Experimental data taken from PubChem BioAssay (Tox21).
Activity calls are given as the source filed them. The call rests on the fitted dose curve; in most records, active means well fitted curve in the direction sought with a large enough effect in the repeat runs; inconclusive means weak or mixed curves; inactive means flat fitted curve, though single readings scatter.

assay: qHTS assay to test for compound auto fluorescence at 590 nm (red) in HepG2 cell free culture (AID 720684); details: cell-free medium autofluorescence, red 540/590 nm; series mostly up to 91.3 µM
Excerpt: U.S. Tox21 Program National Center for Advancing Translational Sciences [NCATS] NIH Chemical Genomics Center [NCGC] U.S. Environmental Protection Agency [EPA] National Institutes of Environmental Health Sciences [NIEHS] National Toxicology Program [NTP] U.S. Food and Drug Administration [FDA] Tox21 Assay Overview: Compound auto fluorescence often interferes with screening of the compound library against various biological targets and signaling pathways. Some of these compounds may have fluorophoric properties. Such properties may interfere with the assay outputs resulting in false positives and/or negatives. To decrease such complications and ensure the compound activities are relevant in terms of biological response, the Tox21 10K compound library was screened for auto fluorescence. From the fluorophores used as reporter signals in our screening assays, the auto fluorescence equivalencies of compounds against three fluorophores have been evaluated: Triamterene, Fluorescein and Rose Bengal sodium for blue, green and red fluorescence, respectively. The fluorescence intensities were measured using Excitation/Emission wavelengths at 405/460nm, 485/535nm and 540/590nm for blue, green and red labels, respectively. This assay includes the red fluorescence data.
Tox21 Assay Protocol Summary: 5 uL of culture medium (MEM containing 10% FBS) per well was dispensed into black wall/clear bottom 1536-well plates using a Multidrop Combi Dispenser (ThermoFisher Scientific, Waltham, MA). After 23 nL compound or DMSO vehicle was transferred into assay plate by a pintool work station (Kalypsys, San Diego, CA), fluorescence intensities in the assay plates were measured by an Envision (PerkinElmer, Shelton, CT) plate reader using three labels for measuring blue, green and red fluorescence at […] 460, 535 and 590nm respectively.
On the % scale 0 is the no-effect control and ±100 the full control effect.

Row | SMILES | outcome | fluorescence, % of Rose Bengal
1 | ClCc1ccccc1Cl | inactive | 
2 | CCCCC#N | inactive | 
3 | CC(=O)OC(c1ccccc1)C(Cl)(Cl)Cl (stereo not given) | inactive | 
4 | CCCCCBr | inactive | 
5 | NNCCO | inactive | 
6 | CC[N+]1(C)CCCC(OC(=O)C(O)(c2ccccc2)c2ccccc2)C1 (stereo not given) | inactive | 
7 | CC1(C)[C@H](C(=O)O[C@H](C#N)c2cccc(Oc3ccccc3)c2)[C@@H]1C=C(Br)Br | inactive | 
8 | CC(C)(C)NCC(O)c1ccccc1Cl (stereo not given) | inactive | 
9 | CC[N+]1(CCOC(=O)C(O)(c2ccccc2)c2ccccc2)CCCCC1 | inactive | 
10 | Oc1cccc(Cl)c1 | inactive | 
11 | CCCC1CCCCN1 (stereo not given) | inactive | 
12 | COc1ccccc1N1CCNCC1 | inactive | 
13 | CCC(C)(C)c1ccc(O)c(C(C)(C)CC)c1 | inactive | 
14 | CC(Cc1ccccc1)NCc1ccccc1Cl (stereo not given) | inactive | 
15 | SCc1ccccc1 | inactive | 
16 | O=C1NC(=O)C(=O)C(=O)N1 | inactive | 
17 | Nc1c(Br)cc(Br)c2c1C(=O)c1ccccc1C2=O |  | -0.122% [at 18.6 µM] (inactive)
18 | O=C(O)CCCOc1ccc(Cl)cc1Cl | inactive | 
19 | CCC1(C2=NCCN2)Cc2ccccc2O1 (stereo not given) | inactive | 
20 | C=CCSSCC=C | inactive | 

Row | SMILES | outcome | fluorescence, % of Rose Bengal
21 | C[C@]12CC[C@H]3[C@@H](CCC4=CC(=O)CC[C@@H]43)[C@@H]1CC[C@@H]2OC(=O)CCc1ccccc1 | inactive | 
22 | C=CCOCC1CO1 (stereo not given) | inactive | 
23 | O=C(NCNC(=O)NC1C(=O)NC(=O)N1CO)NC1C(=O)NC(=O)N1CO (stereo not given) | inactive | 
24 | CCCCCCCCP(=O)(O)O | inactive | 
25 | Nc1cccc2ccccc12 | inactive | 
26 | C1CCNCC1 | inactive | 
27 | C[N+]1(CCF)[C@@H]2CC[C@H]1CC(OC(=O)C(O)(c1ccccc1)c1ccccc1)C2 (stereo not given in full) | inactive | 
28 | Clc1ccc(Cl)c(Cl)c1 | inactive | 
29 | CCC(C)Cl (stereo not given) | inactive | 
30 | CC(C)CCCCCCCOC(=O)c1ccccc1C(=O)OCCCCCCCC(C)C | inactive | 
31 | C=CC(C)(CCC=C(C)C)OC(=O)c1ccccc1N (stereo not given) | inactive | 
32 | Cc1nnc(-c2ccccc2)c(=O)n1N | inactive | 
33 | CC(C)[C@@H](C(=O)O[C@@H](C#N)c1cccc(Oc2ccccc2)c1)c1ccc(Cl)cc1 | inactive | 
34 | CCCC[N+]1(C)[C@@H]2CC(OC(=O)[C@H](CO)c3ccccc3)C[C@H]1[C@@H]1O[C@@H]12 (stereo not given in full) | inactive | 
35 | COC(=O)C1(O)c2ccccc2-c2ccccc21 | inactive | 
36 | CCC(C)(C)O | inactive | 
37 | Cc1cnc(C2=NC(C)(C(C)C)C(=O)N2)c(C(=O)O)c1 (stereo not given) | inactive | 
38 | CNC(=O)Oc1cccc(N=CN(C)C)c1 | inactive | 
39 | C=CC(=O)OCC | inactive | 
40 | O=CC=O | inactive | 
